Reference: the supplement of paper PMC6555819

What was measured:
Assay in all cases: PBM binding z-score (relative to random genomic background probes); higher = stronger binding; sequences stand for … in GC…GCGATTGACAGCGTAGAATGAAGG
[1] = test system: FXR:RXRa (NR concentration 270 nM, RXRa partner concentration 90 nM)
Summary of the method: (§1)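 For binding z-scores, the reference was random background probes on custom Agilent 4×180K protein-binding microarrays. These arrays were incubated 1 h with ligand-free nuclear receptor dimers in PBS pH 7.4, 2% milk, 0.02% Triton X-100, 1 mM DTT, 0.2 mg/mL BSA and 0.4 mg/ml salmon testes DNA. Fluorescence was scanned after antibody detection of each partner (one per run) and regression-normalized.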

[2] = test system: LXRa:RXRa (NR concentration 270 nM, RXRa partner concentration 90 nM)
Summary of the method: as §1

[3] = test system: LXRa homodimer (NR concentration 270 nM)
Summary of the method: as §1

[4] = test system: LXRb:RXRa (NR concentration 270 nM, RXRa partner concentration 90 nM)
Summary of the method: as §1

[5] = test system: LXRb homodimer (NR concentration 270 nM)
Summary of the method: as §1

[6] = test system: PPARa:RXRa (NR concentration 270 nM, RXRa partner concentration 90 nM)
Summary of the method: as §1

[7] = test system: PPARg:RXRa (NR concentration 180 nM, RXRa partner concentration 90 nM)
Summary of the method: as §1

[8] = test system: PPARg:RXRa 270nM:90nM, anti-RXR (NR concentration 270 nM, RXRa partner concentration 90 nM)
Summary of the method: as §1

[9] = test system: PPARg:RXRa 30nM:10nM, anti-RXR (NR concentration 30 nM, RXRa partner concentration 10 nM)
Summary of the method: as §1

[10] = test system: PPARg:RXRa 90nM:30nM, anti-RXR (NR concentration 90 nM, RXRa partner concentration 30 nM)
Summary of the method: as §1

[11] = test system: PPARg:RXRa DBDmut IVT, anti-RXR (DBD mutation: RXRa K156A/R161A, NR concentration 270 nM, RXRa partner concentration 90 nM)
Summary of the method: as §1

[12] = test system: PPARg:RXRa IVT, anti-PPARg (NR concentration 270 nM, RXRa partner concentration 90 nM)
Summary of the method: as §1

[13] = test system: PPARg DBDmut:RXRa IVT, anti-PPARg (DBD mutation: PPARg1 K132A/R137A, NR concentration 270 nM, RXRa partner concentration 90 nM)
Summary of the method: as §1

[14] = test system: PPARg DBDmut IVT, anti-PPARg (DBD mutation: PPARg1 K132A/R137A, NR concentration 270 nM)
Summary of the method: as §1

[15] = test system: PPARg homodimer (NR concentration 180 nM)
Summary of the method: as §1

[16] = test system: PXR:RXRa (NR concentration 270 nM, RXRa partner concentration 90 nM)
Summary of the method: as §1

[17] = test system: PXR homodimer (NR concentration 270 nM)
Summary of the method: as §1

[18] = test system: RARa:RXR (NR concentration 270 nM, RXRa partner concentration 90 nM)
Summary of the method: as §1

[19] = test system: RARa homodimer (NR concentration 270 nM)
Summary of the method: as §1

[20] = test system: RARb:RXRa (NR concentration 270 nM, RXRa partner concentration 90 nM)
Summary of the method: as §1

Sequence | PBM binding z-score [1] | PBM binding z-score [2] | PBM binding z-score [3] | PBM binding z-score [4] | PBM binding z-score [5] | PBM binding z-score [6] | PBM binding z-score [7] | PBM binding z-score [8] | PBM binding z-score [9] | PBM binding z-score [10] | PBM binding z-score [11] | PBM binding z-score [12] | PBM binding z-score [13] | PBM binding z-score [14] | PBM binding z-score [15] | PBM binding z-score [16] | PBM binding z-score [17] | PBM binding z-score [18] | PBM binding z-score [19] | PBM binding z-score [20]
CCTTACGGGTCACTGACAGGTTATAGCATTTGGA | 5.52 | 4.15 | 0.472 | 3.5 | 0.111 | 5.06 | 4.48 | 4.67 | 1.53 | 3.39 | 3.49 | 3.75 | 0.989 | 0.078 | 3.59 | 3.81 | -0.141 | 4.92 | 1.13 | 4.02
TCATACAGGTAAACAGGTGAAAGTCCGTAAGTTA | 0.989 | 1.11 | 0.506 | 1.2 | 0.202 | 2.18 | 1.6 | 3.16 | 4.13 | 3.71 | 3.22 | 2.7 | 0.361 | 1.11 | 1.16 | 1.03 | 0.792 | 1.42 | 1.16 | 0.895
ACTTACGGGTCAACGAGGTTATACCACGCGTATA | 6.87 | 5.39 | 1.14 | 4.59 | 0.838 | 5.83 | 5.59 | 5.57 | 1.82 | 4.26 | 3.73 | 3.99 | 1.8 | 1.74 | 2.9 | 5.43 | 4.36 | 5.72 | 1.26 | 4.34
ACGGACAGGTGATGAAGGTAACTCAGGCTATCAT | 0.169 | -0.084 | -0.0768 | 0.109 | -0.152 | 0.276 | 0.712 | 0.0307 | 0.33 | 0.172 | 0.288 | 0.365 | 0.082 | 0.0676 | 0.411 | 0.11 | 0.211 | 0.174 | 0.939 | 0.745
GCTGCTAGGTCAGGTTGGACAGCTAACGGGTACG | 1.1 | 0.591 | -0.119 | 0.0809 | -0.346 | 1.2 | 0.798 | 0.804 | -0.236 | -0.0943 | 2.44 | 2.18 | -0.356 | -0.812 | 0.345 | 0.082 | -0.273 | 0.436 | -0.846 | 3.39
TAGCCTAGGTAATGGGCCAGTATACCACGCGAAC | -0.654 | -0.856 | -0.526 | -0.351 | -0.976 | -0.193 | 0.503 | 0.264 | -0.0812 | -0.179 | -0.319 | 0.78 | -0.42 | -0.561 | -0.148 | -0.351 | -0.609 | -0.221 | -0.573 | -0.295
ATCTCTAGGTATCCAAGTTCAGTGAATGCCGAAC | 0.313 | 0.879 | 2 | 0.57 | 0.976 | 0.511 | 0.0341 | 0.21 | 0.21 | 0.503 | 0.377 | 0.859 | 0.495 | 0.766 | 1.01 | 1.5 | 1.56 | 0.618 | 0.883 | 0.966
CCTGCTAGGTCAATGGTCAGCCAAAGCAGCTCGC | 2.77 | 2.02 | 0.0245 | 1.36 | -0.223 | 3.1 | 5.04 | 5.03 | 2.96 | 5.02 | 4.18 | 3.97 | -0.884 | -0.321 | 1.16 | 0.76 | -0.543 | 1.52 | -0.219 | 3.77
GCGACCGGGGCATCAGCAGGTTACCATAACTTAA | 0.256 | 0.277 | -0.271 | 0.643 | -0.263 | 1.17 | 0.512 | -0.0952 | -0.743 | -0.899 | 0.0389 | 0.384 | -1.59 | -1.19 | 0.373 | 0.411 | -0.173 | 0.981 | -0.42 | 1.3
CGAACTAGGTCAAGGAGAGTGAATCTCCGCACGC | 2.98 | 1.99 | -0.412 | 1.17 | -0.521 | 4.25 | 7.01 | 6.29 | 3.34 | 5.99 | 8.29 | 7.9 | 1.48 | 0.243 | 0.896 | 0.744 | -0.41 | 1.44 | -0.0147 | 3.74
CTACCAAGGCGAACAAGGTCGTTGATTACTATTC | 0.285 | 0.164 | 0.0479 | 0.521 | -0.798 | 0.658 | 0.0767 | 0.292 | -0.118 | -0.247 | 0.161 | -0.119 | -0.0454 | 0.0113 | 0.33 | 1.25 | 0.453 | 1.16 | 0.111 | 0.395
CTCGAAAGGTAGTGCTCAGGTGAGTATACCAAAC | -0.118 | -0.487 | -0.334 | -0.319 | -0.503 | -0.373 | -0.362 | -0.344 | -0.375 | -0.618 | -0.0569 | -0.0512 | -0.21 | -0.517 | -0.0331 | -0.295 | -0.0771 | 0.238 | 0.44 | -0.123
ATATGTAGGTTACCTCCGGGTCATTCAGGCTATG | 2.86 | 5.14 | 1.84 | 3.15 | 0.804 | 4.5 | 5.68 | 4.82 | 2.2 | 4.09 | 7.18 | 6.7 | 1.67 | 1.41 | 1.74 | 3.67 | 1.8 | 3.75 | 0.561 | 2.51
ATCTCTAGGTAAGATTCAGTTCAGTGAAGAACGC | 0.354 | 0.48 | 0.604 | 0.249 | 0.778 | 0.179 | -0.128 | 0.299 | 0.045 | 0.492 | 0.989 | 0.954 | 0.543 | 0.745 | 0.75 | 0.994 | 1.17 | 0.657 | 1.15 | 0.123
ATGGAAAGGTCGAAGGTGAGTATACCCACCCGAA | 4.22 | 3.27 | 0.0491 | 2.82 | 0.401 | 4.71 | 4.84 | 5.14 | 2.3 | 4.32 | -0.138 | 2.06 | 1.21 | 0.517 | 1.61 | 2.99 | 0.649 | 4.14 | 0.905 | 3.78
